High-throughput results from PubChem.
SRC2 inh = inhibits human steroid receptor coactivator 2 | Q15596 | HEK293 GAL4-SRC2 luciferase reporter, luminescence | inhibition, % at 9 µM | actives 0.17% (n = 370,000);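 active = inhibition above the mean inhibition of all tested compounds plus 3 SD, set per campaign, cut at about 52% in these data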;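 note: 0% = DMSO treated cells and 100% = cells given Gossypol at 36 µM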
NCOA3 inh = inhibits human SRC3 coactivator; inhibition, % at 3.6 µM; AID 588352; Q9Y6Q9; actives 0.17% (n = 360,000); HEK293 GAL4-SRC3 luciferase reporter, luminescence;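 active = inhibition above a per-campaign cutoff, the mean of all compounds plus 3 SD, cut at about 60% in these data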;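 note: 0% = DMSO-treated cells and 100% = gossypol-treated cells at 36 µM; higher means less SRC3-driven luciferase light from the GAL4 reporter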
NR5A2 inv ag = suppresses constitutive activity of human LRH-1; actives 0.13% (n = 360,000); HEK293T StAR-luciferase reporter, LRH-1 transfected, 24 h; AID 602396; inhibition, % at 3.6 µM;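 active = inhibition above the mean inhibition of all tested compounds plus 3 SD, cut at about 73% in these data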;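 note: 0% = DMSO wells and 100% = reporter-only cells lacking LRH-1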
NR2F2 inh = inhibitors of human COUP-TFII (NR2F2); P24468; HEK293T NGFI-A luciferase reporter, luminescence; inhibition, % at 8.6 µM; actives 0.7% (n = 370,000); AID 686940;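 active = inhibition above a per-plate cutoff, mean inhibition of test wells between control levels plus 3 SD, cut at about 38% in these data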;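 note: cells cotransfected with COUP-TFII expression vector driving the NGFI-A reporter; 0% = median of COUP-TF2 test wells and 100% = reporter-only cells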
NCOA1 inh = inhibitors of human steroid receptor coactivator 1 (SRC1) | Q15788 | HEK293 GAL4-SRC1 luciferase reporter, luminescence | inhibition, % at 3.6 µM | actives 0.12% (n = 360,000);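 active = inhibition above the campaign mean plus 3 SD, with each screening campaign given its own cutoff, cut at about 60% in these data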;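 note: 0% = DMSO treated cells and 100% = gossypol at 36 µM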
GalR3 antag = blocks the human galanin receptor 3. AID 651719. O60755. inhibition, % at 3 µM. HEK293 GalR3-CNG cAMP membrane potential fluorescence; galR3 body fused to GalR1 C-terminus. actives 0.44% (n = 360,000);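 active = inhibition above the screen-wide average plus 3 SD, cut at about 13% in these data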;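 note: forskolin and galanin both at EC90 stimulate the cells; cAMP rise reported by CNG channel membrane potential dye signal; 0% = forskolin plus galanin with DMSO and 100% = forskolin alone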
Numbers without * were called inactive; · = no result given. Rows were chosen to be rich in hits. Some 1.1% of all compounds tested hit in one or more screens of this group.

SMILES | SRC2 inh | NCOA3 inh | NR5A2 inv ag | NR2F2 inh | NCOA1 inh | GalR3 antag
Cc1ccc(-n2c(O)c(C=Nc3cc(C)on3)c3ccccc3c2=O)c(C)c1 | 3.1 | 66.7* | 22.3 | -0.6 | 53.6 | -1.9
NS(=O)(=O)c1ccc(Sc2nc3ccccc3s2)c([N+](=O)[O-])c1 | 38.9 | 61.8* | 55.7 | 16.7 | 23.9 | 0.3
C=C1C(=O)[C@@]23[C@H](O)C[C@@H]4C(C)(C)CC[C@H](O)[C@@]4(C)[C@@H]2CC[C@@H]1[C@H]3O | 60.1* | 34.5 | 37.9 | 22.6 | 43.8 | -2.8
NC(=S)N1OC[C@@H]2COc3ccc4ccccc4c3[C@@H]21 | 53.7* | 11.2 | 27.7 | 12.0 | 17.7 | -4.4
Cc1cc2c([nH]c3ccccc32)c2c1OC(C)(C)C=C2 | -63.3 | -61.3 | -68.3 | -83.1 | -52.7 | 0.7
COC(=O)C1=C(CN2CCCc3ccccc32)NC(=O)NC1c1ccc(F)cc1 (stereo not drawn) | 84.6* | 84.3* | 90.8* | 95.9* | 87.0* | 4.6
CCCCCCCCNC(=O)C1CSCCS(=O)(=O)N1Cc1ccc(OC)cc1 (stereo not drawn) | -16.1 | · | · | 3.8 | · | ·
C[C@@]12C(=O)OC(=O)[C@]1(C)C1CCC2O1 | 61.5* | 70.9* | 59.2 | 66.0* | 52.9 | -1.3
O=C(Cn1c(=O)c2cccn2c2cccnc21)NCCCN1CCN(c2ccc(Cl)cc2)CC1 | · | · | · | -3.1 | · | ·
Cc1noc(C)c1COC(=O)c1ccc(F)c(S(=O)(=O)N2CCCCC2)c1 | -26.9 | 3.1 | -3.7 | 15.2 | 7.2 | 0.1
O=C(Nc1nc(-c2cc3ccccc3o2)cs1)c1ccc(S(=O)(=O)N2CCCC2)cc1 | 10.4 | 5.5 | 13.2 | 4.6 | 11.7 | -4.0
O=C(NCc1ccc(F)c(F)c1)c1cccc2c(-c3cccnc3)coc12 | -12.8 | -25.9 | 10.7 | 23.2 | 1.1 | 0.5
CCOC(=O)c1cnc(-n2nc(C)cc2C)nc1NC | -1.3 | -7.7 | -4.5 | -10.8 | -19.9 | -4.7
CCC1C/C(=C\c2cccnc2)C(=O)/C(=C/c2cccnc2)C1 (stereo not drawn) | 91.9* | 45.1 | 51.6 | 91.4* | -393.7 | -4.7
O=C(CSc1nc(-c2cccs2)cc(C(F)(F)F)n1)Nc1cc(OCC(F)(F)C(F)F)cc([N+](=O)[O-])c1 | -7.2 | 13.1 | -31.9 | -1.5 | 75.7* | -0.4
COc1ccc(N(C(=O)CCl)C(C(=O)NCCc2ccccc2)c2cccs2)cc1Cl (stereo not drawn) | 47.8 | 76.3* | 39.6 | 25.9 | 2.7 | -5.8
Oc1[nH]c2ccc(Br)cc2c1N=NC(=S)N1CCOCC1 | 15.9 | 32.0 | 54.7 | 36.3 | 24.2 | 12.8*
c1ccc2c(-c3ccc4nncn4c3)cncc2c1 | 55.3* | 61.9* | 38.9 | 12.7 | 63.9* | -4.7
O=c1c2ccccc2nc(N/N=C/c2c(O)ccc3ccccc23)n1O | 18.1 | 74.3* | 84.4* | 32.4 | 66.6* | -2.7
O=C(/C=C/c1cn(-c2ccccc2)nc1-c1cccnc1)c1ccco1 | 64.0* | 8.4 | 1.9 | 1.6 | 2.4 | 1.6
Cc1ccc2c(C)nc(Nc3nc(CSc4nc5ccccc5[nH]4)cc(=O)[nH]3)nc2c1 | -31.7 | 65.4* | 8.1 | -0.3 | 51.9 | -2.0
CCOc1cc(/C=N/NC(N)=O)cc(Br)c1OCC(=O)Nc1cccc2ccccc12 | -25.1 | 7.6 | 17.5 | -14.3 | -27.6 | 43.6*
CCOc1ccc(-n2c(SC/C=C/c3ccccc3)nnc2-c2ccco2)cc1 | 10.0 | · | · | 11.3 | · | ·
S=C(Nc1ccc(Cl)cc1)c1nc2ccccc2s1 | -33.1 | -67.5 | -45.0 | -23.3 | -59.0 | -2.5
COC(=O)CSc1nc2nc(-c3cccs3)cc(C(F)(F)F)c2c(=O)[nH]1 | -21.1 | -0.5 | -8.0 | 17.1 | 15.3 | -11.7
SMILES | SRC2 inh | NCOA3 inh | NR5A2 inv ag | NR2F2 inh | NCOA1 inh | GalR3 antag
NC(=S)NN=Cc1nccc2c(C(F)(F)F)cccc12 | 24.7 | 91.1* | 92.9* | -55.1 | 87.2* | -3.0
CCC1(CC)C(=O)C2=C3C1[C@H](C(=O)OC)CC(C(=O)OC)C[C@H]3n1c(=O)n(-c3ccccc3)c(=O)n1[C@H]2C (stereo partly drawn) | -9.3 | · | · | -12.8 | · | -3.6
CCc1nc2ccc(C(=O)Nc3ccc(OC)c(OC)c3)cn2c1N(CC)Cc1cccc(Br)c1 | -20.6 | 0.8 | 2.7 | 8.0 | -29.6 | 0.8
CC(C)(O)C#Cc1ccc(N2C(c3ccsc3)=Cc3ccc(F)cc3C2c2c[nH]c3ccc(C#N)cc23)cc1 (stereo not drawn) | -26.9 | · | -4.4 | -6.3 | · | -6.2
COc1cccc2c1C(=O)c1c(O)c3c(c(O)c1C2=O)C[C@@](O)(C(=O)CO)C[C@@H]3OC1CC(N)C(O)C(C)O1 (stereo partly drawn) | -273.5 | -14.3 | 78.1* | -21.5 | 47.0 | -9.1
Cc1ccc(NC(=O)c2cc(S(=O)(=O)NCC3CCCO3)ccc2F)cc1 (stereo not drawn) | 2.0 | -3.6 | -13.6 | -9.4 | -4.4 | -5.5
COc1cc2c(cc1OC)-c1cc(OCc3cccnc3)nc(=O)n1CC2 | -21.1 | -14.9 | -6.2 | -21.0 | -23.5 | 2.2
NC(=S)NN=Cc1nccc2c(N)cccc12 | -21.9 | 62.4* | 28.9 | -17.4 | 74.5* | -5.0
Cc1[nH]c2ccccc2c(=O)c1C(=O)/C=C/c1ccccc1 | 65.2* | 72.2* | 41.0 | 10.9 | 64.1* | -3.8
CNc1ccc2ncc(-c3ccc(OC)c(OC)c3)n2n1 | 58.6* | 49.2 | 25.6 | -31.3 | 77.7* | -7.4
Cn1c(=O)c2cc(S(=O)(=O)N3CCN(Cc4ccccc4)CC3)ccc2n(C)c1=O | -14.9 | · | · | 10.0 | · | ·
O=C1/C(=C/c2cccnc2)CCC/C1=C\c1cccnc1 | 73.7* | · | · | 90.7* | · | -2.6
O=C(O)c1ccccc1C(=O)Nc1cccc([N+](=O)[O-])c1 | 4.9 | -18.9 | -0.5 | -12.6 | -24.4 | -7.1
CC(C)(C)SCCNC(=O)/C=C/c1ccc(F)cc1 | -42.4 | -15.1 | -69.4 | -22.0 | -45.6 | 3.0
CCN(CC)c1ccc(/C=N/NC(=O)c2nnn(-c3nonc3N)c2C(C)C)c(O)c1 | 43.4 | 77.3* | 25.9 | -40.4 | 51.3 | -2.3
Cc1nc2ccccc2cc1OCc1ccccc1 | 2.7 | -13.2 | 12.0 | 23.7 | -12.5 | -5.6
O=C(Nc1cccc(S(=O)(=O)Nc2ccc(Cl)cc2)c1)c1ccc(Cl)nc1 | 24.1 | 22.2 | 57.8 | 82.2* | -9.2 | 72.6*
OC(c1ccccc1)(c1ccccc1)C1CCN(CCCNc2ccccc2F)CC1 | -56.6 | · | · | -3.2 | · | ·
CC(C)(C)OC(=O)N1CCN(c2ccc(CNC(=O)c3ccc(Cl)cc3)cc2)CC1 | 16.5 | 8.6 | 28.6 | 39.3* | -5.5 | -8.0
O=C(O)CCCCCCCCCCC1CCC(O)C1O (stereo not drawn) | 40.3 | 19.5 | 4.7 | 40.8* | 6.5 | -1.9
CCOc1ccc(Nc2ncnc3ccc([N+](=O)[O-])cc23)cc1 | 45.0 | 54.9 | 37.3 | 28.8 | 69.2* | -2.6
Cc1nc2ccc(NS(=O)(=O)c3ccc4c(c3)OCCO4)cc2s1 | 25.0 | 12.6 | 41.1 | 65.1* | 16.9 | 102.5*
